Screening results as filed in PubChem.
KB-3-1 cytotox: kills parental KB-3-1 adenocarcinoma cells. KB-3-1 viability, CellTiter-Glo ATP luminescence, 72 h. Potency, µM (highest dose often 46.1 µM), hits mostly cytotoxic. hit rate 1.4% among 400,000. AID 1347075; further: on the % scale 0 is the no-effect control and ±100 the full control effect; nearly all actives have a fitted effect of over 60% in size
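72 h, 37 °C compound treatment of KB-3-1 parental cells; CellTiter-Glo added, 10 min, luminescence read. Data corrected against DMSO-only plates and normalized before curve fitting.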
HT1080 IDH1KD tx: HT-1080 IDH1 knockdown cell toxicity (counter line); hit rate 2% among 360,000; HT-1080 IDH1 knockdown viability, ATP luminescence, 48 h; Potency, µM (doses to about 46.1 µM), without a hit: top-dose activity, negative = toxicity, usual class: cytotoxic; AID 686971;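 further: 0% = DMSO wells and -100% = cell-free medium wells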
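IDH1KD HT-1080 cells, 750/well, RPMI + 5% FBS; compound pinned after 2 h settling; 48 h, 37 °C; CellTiter-Glo luminescence; % activity normalised to DMSO and no-cell wells; curves fitted, classed by r2 and efficacy.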
KB-V1 cytotox: KB-V1 MDR subline cytotoxicity | Potency, µM (highest dose often 46.1 µM), usual class: cytotoxic | KB-V1 MDR cells viability, CellTiter-Glo, 72 h | hit rate 3.4% among 400,000; further: on the % scale 0 is the no-effect control and ±100 the full control effect; nearly all actives have a fitted effect of over 60% in size
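In this primary screen, KB-V1 cells overexpressing P-gp are incubated with library compounds (lowest to highest concentration) for 72 h at 37 degrees C before a luminescent ATP viability read.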
HT1080-NT tox: kills 2HG-producing HT-1080-NT fibrosarcoma cells; AID 686970; Potency, µM (series often up to 46.1 µM), for the others: top-dose activity, negative = less viability, usual class: cytotoxic; hit rate 1.6% among 360,000; HT-1080-NT fibrosarcoma viability, CellTiter-Glo ATP luminescence, 48 h;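 further: NT is the 2HG producing partner of a matched IDH1 knockdown line; 0% = DMSO-treated cells and -100% = media-only wells without cells; nearly all actives have a fitted effect of over 55% in size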
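Viability of the 2HG-overproducing fibrosarcoma line after 48 hours of compound exposure at 37 degrees C was determined by luminescence with CellTiter-Glo, and concentration-effect curves were then fitted and categorized.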
SW480 rereplic: DNA re-replication induction in SW480 cells; SW480 DNA re-replication, Hoechst DNA content imaging, 48 h; Potency, µM (doses to about 46.1 µM), without a hit: at the top dose re-replication activation, hits mostly activators; hit rate 1.8% among 340,000; further: % of control where 0% means no effect; nearly all actives have a fitted effect of over 55% in size
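DNA re-replication was detected as more nuclei of elevated Hoechst intensity after 48 hr exposure to compound (23 nL pinned per well of 250 cells).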
MCF10A rerep: induces DNA re-replication in MCF 10a normal breast cells; AID 624296; Potency, µM (top dose mostly 46.1 µM), for the others: top-dose activity, positive = re-replication, usual class: activators; hit rate 2.9% among 350,000; MCF 10A DNA re-replication, Hoechst nuclear intensity, 48 h; further: % of control where 0% means no effect; nearly all actives have a fitted effect of over 50% in size
Numbers without * were called inactive; i = inactive; ? = inconclusive; / = no result shown; ! = not active in a repeat; [ ] = remark or other dose. In the library only some 8% were active in any assay of this set; here they are far more common. The call rests on the fitted dose curve; in most records, active means well fitted curve in the direction sought with a large enough effect; inconclusive means small, poorly fitted or top-dose-only effect, or another doubt; inactive means no such curve, though single readings can be large; an effect the other way counts as inactive or inconclusive. Potency means the concentration at half of the fitted maximal effect.

SMILES	KB-3-1 cytotox	HT1080 IDH1KD tx	KB-V1 cytotox	HT1080-NT tox	SW480 rereplic	MCF10A rerep
c1cc2c(cc1CCNC1C3CC4CC(C3)CC1C4)OCO2 (centres undefined)	i	1%	21µM*	0%	-5%	9%
COc1ccc(CNC(=O)/C=C/c2ccc3[nH]cc(CCN(C)C)c3c2)cc1	i	-22%	i	-2%	3.2µM*	7%
Cc1cccc(NC(=O)N2C[C@H]3C[C@@H](C2)c2cccc(=O)n2C3)c1	i	4%	?	-1%	-55%	0%
O=P(Nc1cccnc1)(Oc1ccccc1)Oc1ccccc1	i	0%	i	-5%	-3%	-1%
CCCCCn1c(=O)c(C(=O)Nc2ccccc2)c(O)c2ccccc21	i	6%	i	7%	1%	12%
CN(C(=O)CNC(=O)OCc1ccccc1)c1ccc(Br)cc1C(=O)c1ccccc1Cl	2.3µM*	?	3.7µM*	?	12µM*	8.2µM*
CCC(C)c1ccc(N2C(=O)NC(=O)/C(=C/c3cccn3CCOc3ccc(C)cc3)C2=O)cc1 (centres undefined)	i	-24%	i	?	17%	21µM*
CCCCCCn1c(=O)c(C(=O)Nc2c(C)n(C)n(-c3ccccc3)c2=O)c(O)c2ccccc21	?	-15%	1.6µM*	?	-8%	-9%
COC(=O)C1=C(c2ccc(F)cc2OCc2ccccc2)C[C@@H]2CC[C@H]1N2C(=O)NCc1cccc(C(F)(F)F)c1	?	-11%	?	-7%	1%	3.3µM*
CCN1C(=O)C(=C/C=C/c2ccco2)C(=O)N(CC)C1=S	i	-17%	i	-7%	5%	0%
Cc1cccc(N2C(=O)NC(=O)/C(=C\c3cc(C)n(-c4sc5c(c4C#N)CCCC5)c3C)C2=O)c1C	i	16µM*	?	?	-29%	21µM*
O=c1nc(/C=C/c2ccc(Cl)cc2Cl)cc(C(F)(F)F)[nH]1	i	-11%	i	-5%	-9%	6.5µM*
O=C1CN(O)C(c2ccccc2Cl)=c2cc(Br)ccc2=N1	i	-6%	i	-3%	-1%	23µM*
OC(Cn1c2ccccc2c2ccccc21)C[n+]1cccc2ccccc21 (centres undefined)	?	20µM*	i	-7%[9.24 µM]	1%	0%
CC[C@@H](O)C[C@H]1CCC[C@@]2(C[C@@H]3OC(=O)/C=C/[C@@](C)(O)[C@@H](O)[C@H](C)[C@@H](O)[C@H](OC4CCC(N(C)C)C(C)O4)[C@@H](O)[C@](C)(O)CCCCC/C=C/[C@@H]4CC(C)(C)O[C@@]4(O)C[C@H](O2)[C@H]3C)O1 (some centres undefined)	0.16µM*	?	0.073µM*	-9%	?	?
Cc1cc(C)c2c(ccc3cccc[n+]32)c1	?	?	?	?	-2%	8%
O=c1c2ccccc2nc(Cc2ccccc2)n1-c1ccccc1O	i	-1%	i	-29%	6%	1%
CN1CCCN(C(=O)COc2ccc(F)cc2F)CC1	i	2%	i	5%	-20%	7%
COc1cc(CC2C(=O)N(C)C(=O)N(C)C2=O)ccc1OCc1ccccc1	i	6%	?	10%	?	5.2µM*
C=C1C(O)[C@@H]2O[C@]3(CC[C@H](/C=C/C(C)[C@@H]4CC(C)=CC5(O[C@H](C[C@@](C)(O)C(=O)O)CCC5O)O4)O3)CC[C@H]2O[C@@H]1C(O)CC(C)[C@H]1OC2(CCCCO2)CCC1C (some centres undefined)	?	0.0082µM*	i	?	-18%	?
C[C@H]1CCC/C=C/[C@@H]2C[C@H](O)C[C@H]2[C@@H](O)/C=C/C(=O)O1	0.18µM*	0.15µM*	0.18µM*	?	?	5%
CC(C)CCOP(=O)(c1ccc(N(C)C)cc1)C(O)c1c(Cl)cccc1Cl (centres undefined)	i	-14%	i	-1%	-8%	?
Cc1nn(Cc2ccccc2)c(C)c1C(=O)OCC(=O)Nc1cccc(S(N)(=O)=O)c1	i	-13%	i	-5%	-1%	19%
CCCCn1c(O)c(C(C)=NCc2ccc(F)cc2)c(=O)[nH]c1=O	i	-11%	i	-1%	-2%	0%
CCN(CC)CCCOC(=O)C(OC(C)C)(c1ccccc1)c1ccccc1	?	?	8.2µM*	?	?	2%
SMILES	KB-3-1 cytotox	HT1080 IDH1KD tx	KB-V1 cytotox	HT1080-NT tox	SW480 rereplic	MCF10A rerep
CCCCOCCCn1c(N)c(C(=O)OC(C)COC)c2nc3ccccc3nc21 (centres undefined)	i	-21%	i	-25%	0%	1%
COC(/C(C)=C/C=C/C(C)=C/c1coc(C)n1)C(C)C1CC(O)C2(C)OC2C=CC(C)C2CC(CC(=O)O2)CC2OC2C(=O)O1 (centres undefined)	?	?	i	0.013µM*	?	?
Cc1ccc2nc(Cl)c(-c3ccccc3)cc2c1	i	0%	i	18%	-40%	5%
CCOC(=O)CCN=Cc1c(O)n(-c2ccc(Br)cc2)c(=O)[nH]c1=O	i	12%	i	9%	-3%[9.22 µM]	-2%
CN1CCN(C(=O)COc2ccc(N(C)S(=O)(=O)c3ccc(F)cc3)cc2)CC1	i	19%	?	7%	-1%	5%
Cc1[nH]nc2ccc(-c3cncc(OC[C@@H](N)Cc4c[nH]c5ccccc45)c3)cc12	?	10µM*	26µM*	18µM*	?	2.3µM*
CCOc1cc(-c2nc3c(C)cccn3c2NCC2CCCO2)ccc1O (centres undefined)	i	-5%	5.2µM*	-5%	-3%	0%
O=c1c2ccccc2nc(-c2ccoc2)n1-c1ccccc1Cl	?	?	16µM*	-18%	2%	4%
CCC(C)n1c(O)c(/C=N/N2CCOCC2)c(=O)[nH]c1=S (centres undefined)	i	-1%	i	-21%	-1%	-3%
COc1cc2c(cc1O)C[C@H]1NCCc3cc4c(c-2c31)OCO4	?	?	i	?	?	18µM*
COc1cc2c3c(c1OC)-c1cc(O)ccc1CC3NCC2 (centres undefined)	i	2%	i	1%	0%	1%
CCOC(=O)[C@]12Cc3cc(OC)ccc3[C@H]1N(CCC(=O)OC)C(=O)c1cc(OC)ccc12	5.2µM*	?	?	?	/	/
Cc1cc(OCC(=O)N2CCC(C(=O)O)(c3ccccc3)CC2)c2c(C)cc(=O)oc2c1	i	-1%	i	0%	?	?
NC(=O)C1(N2CCCCC2)CCN(CC(=O)Nc2ccc(Oc3ccccc3)cc2)CC1	?	?	13µM*	-26%	7%	3%
COc1ccccc1N1CCN(Cc2ccccc2F)CC1	i	7%	i	5%	-3%	9%
Clc1cccc(N2Cc3cc(-c4ccccc4)ccc3-n3nncc3C2)c1	?	10µM*	i	10µM*	/	/
